The list is not random: actives were taken first. Their share in the collection is about 2.4%.
FLuc inh: blocks Photinus pyralis firefly luciferase activity; P08659; purified firefly luciferase, luminescence, 8 min; Potency, µM (doses to about 57.1 µM), without a hit: top-dose activity change, negative = inhibition, actives largely listed as inhibitors; 2.2% of 72,000 active; AID 411; also: % is scaled to controls: 0 for no effect and ±100 for the full control effect; nearly all actives have a fitted effect of over 40% in size
Target sequence (P08659 whole entry, looked up): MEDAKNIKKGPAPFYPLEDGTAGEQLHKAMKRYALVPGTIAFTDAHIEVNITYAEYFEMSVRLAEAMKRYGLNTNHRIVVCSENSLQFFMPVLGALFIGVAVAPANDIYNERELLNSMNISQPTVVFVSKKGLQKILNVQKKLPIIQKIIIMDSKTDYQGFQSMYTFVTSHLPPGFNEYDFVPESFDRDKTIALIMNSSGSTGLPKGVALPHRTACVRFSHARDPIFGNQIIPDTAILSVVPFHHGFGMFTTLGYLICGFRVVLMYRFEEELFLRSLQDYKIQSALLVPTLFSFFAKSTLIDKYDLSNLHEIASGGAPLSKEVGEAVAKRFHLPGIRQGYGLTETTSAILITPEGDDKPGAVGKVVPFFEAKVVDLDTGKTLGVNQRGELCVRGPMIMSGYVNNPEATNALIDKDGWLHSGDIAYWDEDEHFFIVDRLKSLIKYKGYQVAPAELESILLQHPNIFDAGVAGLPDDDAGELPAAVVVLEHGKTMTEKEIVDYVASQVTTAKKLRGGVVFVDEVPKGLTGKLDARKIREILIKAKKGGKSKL
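Substrate buffer containing 10 uM ATP (pH 7.2 imidazole, Mg2+, KCl, detergent, BSA) is dispensed, compound pinned in, then luciferase/luciferin detector mix added. After 8 min at ambient temperature, light output is measured.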
p53ts 39C tox: kills p53ts cells at the nonpermissive temperature; H1299-p53A138V viability at 39C, ATP luminescence, 24 h; Potency, µM (top dose mostly 46.1 µM), for the others: at the top dose activity change, negative = cell killing, actives largely listed as cytotoxic; 1.5% of 130,000 active; AID 902; also: % is scaled to controls: 0 for no effect and ±100 for the full control effect; nearly all actives have a fitted effect of over 55% in size
IkB sig inh: inhibitors of IkB signaling in ABC-DLBCL cells | ABC-DLBCL IkBa-CBG/CBR dual luciferase ratio, 4 h; response scale: scaled: untreated 0%, proteasome inhibitor 100% | Potency, µM (series often up to 57.1 µM), inactives show at the top dose IkBa stabilization activation | 0.04% of 110,000 active; active = well fitted curve in the direction sought with a large enough effect in the signal ratio, not every such curve was filed as active; inconclusive = small, poorly fitted or top-dose-only effect, or a change in a side signal; the % refers to the signal ratio;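 also: the direction sought is a rising ratio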
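Curves were fitted separately to fusion (green), unfused (red) and ratio luminescence, then classed by r2, magnitude and activity. Cells: OCI-Ly3, 4 h compound plus doxycycline at 37C; 10 uM MG-132 defined full response.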
p53ts 32C kill: p53ts cell cytotoxicity, permissive temperature; H1299-p53A138V at 32C, ATP luminescence viability, 24 h; Potency, µM (highest dose often 46.1 µM), for the others: at the highest dose activity change, negative = cytotoxicity, hits mostly cytotoxic; 0.93% of 130,000 active;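 also: 0% = DMSO and -100% = full killing by reference compound; nearly all actives have a fitted effect of over 55% in size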
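Cells: H1299 p53ts (A138V), 600/well, pre-incubated 16–30 h at 37C. Cpd up to 46 uM, 24 h, 32C. Readout: ATPlite luminescence, 20 min RT. Normalization: DMSO vs tamoxifen 100 uM. AC50 by Hill equation.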
Imprint erasure: genomic imprint erasure induction; Potency, µM (highest dose often 60.7 µM), without a hit: at the top dose activity change, positive = activation, actives largely listed as activators; 0.02% of 110,000 active; mouse ES Peg3-LacZ reporter, beta-gal luminescence, 40 h
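Imprint erasure is scored as LacZ activity from the silenced maternal Peg3 allele in feeder-free female ES cells cultured 40 h with LIF. Luminescence is normalized to in-plate negative controls and fitted to the Hill equation.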
An asterisk follows results filed as active; ? = inconclusive; . = no result given; ! = not confirmed by another sample; [ ] = dose if it differs, or a comment. Unless noted, calls follow the shape of the dose curve; as a rule, active = well fitted curve in the direction sought with a large enough effect; inconclusive = small, poorly fitted or top-dose-only effect, or another doubt; inactive = no such curve, though single readings can be large; an effect the other way counts as inactive or inconclusive. Potency is read from the fitted curve at half-maximal effect.

SMILES	FLuc inh	p53ts 39C tox	IkB sig inh	p53ts 32C kill	Imprint erasure
CCn1c(SCC(=O)Nc2cc(C)on2)nc2c(c1=O)SC(C)C2 (stereo not given)	1%	11%	-2%	4%	-8%
Brc1ccc(-c2nnc(-c3ccccc3Br)o2)cc1	4µM*	?	2%	?	-50%
Cc1cc(O)c(C(C)(C)C)cc1Sc1cc(C(C)(C)C)c(O)cc1C	.	16µM*	?	12%[1.84 µM]	-28%
CCN(CC)S(=O)(=O)c1ccc2c(c1)N(CC(=O)N1CCN(c3cccc(C)c3C)CC1)C(=O)CO2	.	-19%	?	5%	-16%[10.9 µM]
Cc1ccc(-c2cc3nc(C)cc(NCc4ccco4)n3n2)cc1	7.9µM*	?	?	?	-48%
CCCN1Cc2cccc(C(=O)Nc3ccc4c(c3)OCCO4)c2C1=O	13µM*	3%	-4%	-18%	-24%
CC(C)Oc1ccc(C(=O)NCC(c2ccc(N(C)C)cc2)N2CCc3ccccc32)cc1 (stereo not given)	.	-14%	3%	7%	4%[10.9 µM]
Cc1cccc(NC(=O)CSc2nnc3[nH]c(=O)cc(-c4ccccc4)n23)c1C	.	1.3µM*	3%	2%	-5%[10.9 µM]
CCc1cccc(NCc2ccccc2-c2nnc(-c3ccccc3Cl)o2)c1	.	-18%	1%	4%	-5%[10.9 µM]
O=C(Nc1sc2c(c1C(=O)O)CCCCC2)c1ccco1	20µM*	13µM*	?	13µM*	-94%
NCCCCCCNS(=O)(=O)c1ccc2c(Cl)cccc2c1	5%	32µM*	?	17%	-17%
CC(=O)NC1=C(NC2CCS(=O)(=O)C2)C(=O)c2ccccc2C1=O (stereo not given)	.	?	.	16µM*	.
CCC(=O)Oc1ccc(-c2nc(-c3cccnc3)no2)cc1	13µM*	?	-1%	?	-92%
O=c1cc(-c2cccc(O)c2O)oc2ccccc12	0%[11.4 µM]	10µM*	0%[11.4 µM]	?	-62%
CCc1ccc(NC(=O)CSc2nc3ncccc3[nH]2)cc1	.	.	.	-3%	.
CCc1nnc(NC(=O)CCC(=O)N2CCN(Cc3ccccc3)CC2)s1	13µM*	?	?	?	-39%
COc1ccc(NC(=O)CCS(=O)(=O)c2nc(-c3ccc4c(c3)OCO4)cc(C(F)(F)F)n2)c(OC)c1	.	?	?	?	-4%[10.9 µM]
Cc1ccc(-c2nc3cc(NC(=O)C(C)C)ccc3o2)cc1	5µM*	?	-3%	?	-65%
Cc1c(C(=O)O)c(O)cc2c1C(=O)c1c(O)c([C@@H]3O[C@H](CO)[C@@H](O)[C@H](O)[C@@H]3O)c(O)c(O)c1C2=O	-5%[11.4 µM]	.	0%[11.4 µM]	.	.
CN(Cc1ccccc1)c1ccc2cc(S(=O)(=O)N3CCCCC3)ccc2n1	.	-7%	1%	-5%	-5%[10.9 µM]
Cc1ccc(Nc2nnc(SCC(=O)Nc3cccc(S(=O)(=O)N4CCCCC4)c3)s2)cc1	.	11µM*	.	-20%	.
Cc1cccc(CNC(=O)C2CCN(c3nn4cc(-c5ccc(F)cc5)nc4s3)CC2)c1	.	.	.	5%	.
Cc1ccc(S(=O)(=O)Nc2cccc(-c3ccc(N4CCCCC4)nn3)c2)s1	.	1µM*	-1%	13µM*	-11%[10.9 µM]
COc1ccc(C(=O)Nc2nnc(C)s2)cc1	.	13µM*	?	13µM*	-33%[10.9 µM]
CCOc1ccc2nc(N3CCC(C(=O)N4CCN(c5ccccn5)CC4)CC3)sc2c1	6.3µM*	?	?	-27%	-9%
SMILES	FLuc inh	p53ts 39C tox	IkB sig inh	p53ts 32C kill	Imprint erasure
O=C(O)[C@@H]1[C@@H](C(=O)O)[C@@]23CCCC2=C2CC[C@@]3(C(=O)O)[C@@]3(C(=O)O)C[C@@]213	.	.	.	.	-8%[10.9 µM]
CN(C)C(=O)c1ccc(-c2nc(N3CCOCC3)c3ccccc3n2)cc1	-1%[2.29 µM]	-10%	0%[11.4 µM]	?	?
Cc1occc1C(=O)Nc1sc2c(c1C(N)=O)CCCCC2	13µM*	-19%	3%	-23%	-7%
Fc1ccc(-c2cn3cc(Cc4ccccc4)sc3n2)cc1	.	5µM*	?	2.2µM*	-24%[10.9 µM]
Oc1c(C=Nc2cccnc2)sc2ccccc12	13µM*	.	.	.	.
Cc1ccc(S(=O)(=O)O[C@H]2CC(C(C)(C)C)CC[C@@H]2c2ccccc2)cc1 (stereo not given in full)	.	.	.	.	-8%[10.9 µM]
COc1cc2c(cc1NC(=O)/C=C/c1cc(OC)c(OC)c(OC)c1)oc1ccccc12	.	-7%	.	.	.
O=C1c2c(O)cc(O)cc2O[C@@H](c2ccc(O)c(O)c2)[C@H]1O	4%	21%	2%	1%	.
O=C(Nc1cccc(-c2cn3cccnc3n2)c1)c1ccc2c(c1)OCO2	16µM*	-30%	?	-23%	-56%
CN(C)c1ccc(Nc2nc(-c3cccnc3)cs2)cc1	0.63µM*	3.2µM*	2%	3.2µM*	-87%
COc1cc2oc(-c3ccccc3)cc(=O)c2cc1O	1%[11.4 µM]	7.9µM*	?	?	-11%
CCCCC(CC)CNC(=O)c1ccc(Cn2c(=O)[nH]c3cc(OC)c(OC)cc3c2=O)cc1 (stereo not given)	.	4µM*	?	?	-6%[10.9 µM]
CCCCCCCN(C(=O)CCl)c1ccccc1C	.	25µM*	.	?	.
O=C1c2[nH]nc(-c3ccccc3O)c2C(c2ccc(Cl)cc2)N1CCc1ccccc1 (stereo not given)	.	?	?	20µM*	9%[10.9 µM]
O=C(c1cc2ccccc2o1)N1CCCCCC1	-3%	0%	3%	-4%	-51%
CC(C)(C)c1cc(O)c(C(C)(C)C)cc1O	-1%	3%	1%	-18%	-10%
Oc1c(C(Nc2ccccn2)c2ccccc2F)ccc2cccnc12 (stereo not given)	.	10µM*	42%	4%	-13%[10.9 µM]
CCOc1ccccc1N1CC(c2nc3ccccc3n2CCCOc2ccccc2OC)CC1=O (stereo not given)	.	-22%	3%	-17%	-8%[10.9 µM]
c1ccc(-c2cccc(N3CC4(CCNCC4)C3)c2)cc1	-1%[11.4 µM]	?	-5%[11.4 µM]	-6%	.
Cc1ccc2nc(-c3cccc(NC(=O)c4ccc5c(c4)OCCO5)c3)oc2c1	?	?	?	?	-14%
CC1CC(C)CN(S(=O)(=O)c2ccc(C(=O)Nc3nnc(-c4cccs4)o3)cc2)C1 (stereo not given)	0%	16µM*	6%	6%	-32%
O=C(Nc1ccc(NC(=O)c2ccco2)nc1)c1cccnc1	25µM*	13µM*	?	10µM*	-47%
Cc1nn2c(C)c(C(=O)NCc3cccc(Br)c3)cnc2c1-c1ccccc1	.	-3%	-2%	0%	6%[10.9 µM]
O=C(/C=C/c1ccccc1)c1ccccc1	10µM*	.	.	.	.
Cc1cccc(N2CCN(C(=O)C3CCN(S(=O)(=O)Cc4ccccc4)CC3)CC2)c1C	.	-5%	1%	-7%	-11%[10.9 µM]

High-throughput results as filed in PubChem.
